According to PubChem BioAssay AID1159580 (chemical genetic matrix, 2015):
Screen size: about 5,500 compounds; about 2,000 (36%) were called active. Another 18% or so got no clear call; they are omitted. Rule as the data show it: active = normalized growth mostly below about 0.91 (no sharp cut-off); inconclusive = no clear call, values can overlap the other calls; inactive = mostly above about 0.92. The list shows a part of the results.

Experiment: chemical genetic growth profiling, strain panel (AID 1159580);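 also: tested at 20 µM; growth read once vehicle control cultures reached saturation at 30 °C; 1 = growth at the plate median or of vehicle wells; lower values mean less growth of the strain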
Conditions: growth OD

Measured: normalized growth

CC(=O)N[C@@H](CS)C(=O)O
inactive: S. cerevisiae deletion strains, locus YAL013W, strain DEP1, stronger effect = lower value 1 | S. cerevisiae deletion strains, locus YAL021C, strain ccr4, stronger effect = lower value 1.02 | S. cerevisiae deletion strains, locus YAL026C, strain drs2, stronger effect = lower value 1 | S. cerevisiae deletion strains, locus YAL030W, strain snc1, stronger effect = lower value 0.995 | S. cerevisiae deletion strains, locus YBL061C, strain skt5, stronger effect = lower value 1.01 | S. cerevisiae deletion strains, locus YBR009C, strain hhf1, stronger effect = lower value 1 | S. cerevisiae deletion strains, locus YBR021W, strain FUR4, stronger effect = lower value 0.989 | S. cerevisiae deletion strains, locus YBR023C, strain chs3, stronger effect = lower value 0.994 | S. cerevisiae deletion strains, locus YBR171W, strain sec66, stronger effect = lower value 0.991 | S. cerevisiae deletion strains, locus YBR229C, strain ROT2, stronger effect = lower value 1.01 | S. cerevisiae deletion strains, locus YBR231C, strain swc5, stronger effect = lower value 1.01 | S. cerevisiae deletion strains, locus YBR279W, strain paf1, stronger effect = lower value 1.01 | S. cerevisiae deletion strains, locus YCL011C, strain gbp2, stronger effect = lower value 0.997 | S. cerevisiae deletion strains, locus YCL016C, strain dcc1, stronger effect = lower value 0.998 | S. cerevisiae deletion strains, locus YCL029C, strain bik1, stronger effect = lower value 1.03 | S. cerevisiae deletion strains, locus YCL061C, strain MRC1, stronger effect = lower value 0.995 | S. cerevisiae deletion strains, locus YCL069W, strain vba3, stronger effect = lower value 1.01 | S. cerevisiae deletion strains, locus YCR088W, strain abp1, stronger effect = lower value 1 | S. cerevisiae deletion strains, locus YDL005C, strain med2, stronger effect = lower value 0.992 | S. cerevisiae deletion strains, locus YDL035C, strain GPR1, stronger effect = lower value 1 | S. cerevisiae deletion strains, locus YDL040C, strain nat1, stronger effect = lower value 1.01 | S. cerevisiae deletion strains, locus YDL074C, strain BRE1, stronger effect = lower value 1.01 | S. cerevisiae deletion strains, locus YDL101C, strain DUN1, stronger effect = lower value 1.01 | S. cerevisiae deletion strains, locus YDL134C, strain PPH21, stronger effect = lower value 0.997 | S. cerevisiae deletion strains, locus YDL185W, strain tfp1, stronger effect = lower value 1.02 | S. cerevisiae deletion strains, locus YDL192W, strain arf1, stronger effect = lower value 1.01 | S. cerevisiae deletion strains, locus YDR001C, strain nth1, stronger effect = lower value 0.997 | S. cerevisiae deletion strains, locus YDR069C, strain doa4, stronger effect = lower value 1.01 | S. cerevisiae deletion strains, locus YDR101C, strain arx1, stronger effect = lower value 1.01 | S. cerevisiae deletion strains, locus YDR137W, strain rgp1, stronger effect = lower value 1.02 | S. cerevisiae deletion strains, locus YDR159W, strain sac3, stronger effect = lower value 1.01 | S. cerevisiae deletion strains, locus YDR162C, strain NBP2, stronger effect = lower value 1.02 | S. cerevisiae deletion strains, locus YDR195W, strain ref2 0.985 | S. cerevisiae deletion strains, locus YDR297W, strain sur2, stronger effect = lower value 0.99 | S. cerevisiae deletion strains, locus YDR318W, strain mcm21, stronger effect = lower value 1.02 | S. cerevisiae deletion strains, locus YDR334W, strain swr1, stronger effect = lower value 1 | S. cerevisiae deletion strains, locus YDR335W, strain msn5, stronger effect = lower value 1.01 | S. cerevisiae deletion strains, locus YDR388W, stronger effect = lower value 1.02 | S. cerevisiae deletion strains, locus YDR392W, strain spt3, stronger effect = lower value 1.02 | S. cerevisiae deletion strains, locus YDR502C, strain sam2, stronger effect = lower value 1.01 | S. cerevisiae deletion strains, locus YEL003W, strain gim4, stronger effect = lower value 1.01 | S. cerevisiae deletion strains, locus YEL037C, strain rad23, stronger effect = lower value 1 | S. cerevisiae deletion strains, locus YEL061C, strain CIN8 (second series), stronger effect = lower value 0.988 | S. cerevisiae deletion strains, locus YEL061C, strain CIN8, stronger effect = lower value 1.01 | S. cerevisiae deletion strains, locus YER015W, strain faa2, stronger effect = lower value 1 | S. cerevisiae deletion strains, locus YER016W, strain bim1, stronger effect = lower value 0.995 | S. cerevisiae deletion strains, locus YER110C, stronger effect = lower value 1.03 | S. cerevisiae deletion strains, locus YER111C, strain swi4, stronger effect = lower value 0.989 | S. cerevisiae deletion strains, locus YER155C, strain BEM2 (second series), stronger effect = lower value 1.01 | S. cerevisiae deletion strains, locus YER155C, strain BEM2, stronger effect = lower value 1.01 | S. cerevisiae deletion strains, locus YER167W, strain BCK2, stronger effect = lower value 1.01 | S. cerevisiae deletion strains, locus YFR010W, strain ubp6, stronger effect = lower value 0.983 | S. cerevisiae deletion strains, locus YGL078C, strain dbp3, stronger effect = lower value 1.01 | S. cerevisiae deletion strains, locus YGL086W, strain mad1, stronger effect = lower value 1.01 | S. cerevisiae deletion strains, locus YGL167C, strain pmr1, stronger effect = lower value 0.995 | S. cerevisiae deletion strains, locus YGL173C, strain kem1, stronger effect = lower value 1 | S. cerevisiae deletion strains, locus YGL227W, strain vid30, stronger effect = lower value 1 | S. cerevisiae deletion strains, locus YGL240W, strain doc1, stronger effect = lower value 0.964 | S. cerevisiae deletion strains, locus YGL248W, strain PDE1, stronger effect = lower value 1.02 | S. cerevisiae deletion strains, locus YGL253W, strain hxk2, stronger effect = lower value 1.02 | S. cerevisiae deletion strains, locus YGR135W, strain pre9, stronger effect = lower value 1.02 | S. cerevisiae deletion strains, locus YGR252W, strain gcn5, stronger effect = lower value 0.999 | S. cerevisiae deletion strains, locus YHR013C, strain ard1, stronger effect = lower value 1.02 | S. cerevisiae deletion strains, locus YHR027C, strain rpn1, stronger effect = lower value 1.01 | S. cerevisiae deletion strains, locus YHR030C, strain SLT2, stronger effect = lower value 1.01 | S. cerevisiae deletion strains, locus YHR079C, strain IRE1 (second series), stronger effect = lower value 1.03 | S. cerevisiae deletion strains, locus YHR094C, strain hxt1, stronger effect = lower value 1.01 | S. cerevisiae deletion strains, locus YHR129C, strain ARP1, stronger effect = lower value 1.01 | S. cerevisiae deletion strains, locus YHR142W, strain chs7, stronger effect = lower value 1.02 | S. cerevisiae deletion strains, locus YHR200W, strain rpn10, stronger effect = lower value 1.02 | S. cerevisiae deletion strains, locus YIL066C, strain RNR3, stronger effect = lower value 1.02 | S. cerevisiae deletion strains, locus YIL073C, strain SPO22, stronger effect = lower value 1.07 | S. cerevisiae deletion strains, locus YIL125W, strain kgd1, stronger effect = lower value 1.02 | S. cerevisiae deletion strains, locus YIR030C, strain dcg1, stronger effect = lower value 1.01 | S. cerevisiae deletion strains, locus YJL092W, strain hpr5, stronger effect = lower value 1.02 | S. cerevisiae deletion strains, locus YJL095W, strain BCK1 (second series), stronger effect = lower value 1.01 | S. cerevisiae deletion strains, locus YJL095W, strain BCK1, stronger effect = lower value 1.01 | S. cerevisiae deletion strains, locus YJL115W, strain asf1, stronger effect = lower value 0.991 | S. cerevisiae deletion strains, locus YJL129C, strain trk1, stronger effect = lower value 1 | S. cerevisiae deletion strains, locus YJL134W, strain LCB3, stronger effect = lower value 1.01 | S. cerevisiae deletion strains, locus YJL154C, strain vps35, stronger effect = lower value 1.01 | S. cerevisiae deletion strains, locus YJL164C, strain tpk1, stronger effect = lower value 1 | S. cerevisiae deletion strains, locus YJL166W, strain qcr8, stronger effect = lower value 0.985 | S. cerevisiae deletion strains, locus YJL168C, strain set2, stronger effect = lower value 1.01 | S. cerevisiae deletion strains, locus YJL187C, strain SWE1 (second series), stronger effect = lower value 1.03 | S. cerevisiae deletion strains, locus YJR043C, strain POL32, stronger effect = lower value 1 | S. cerevisiae deletion strains, locus YKL009W, strain mrt4, stronger effect = lower value 1.04 | S. cerevisiae deletion strains, locus YKL068W, stronger effect = lower value 1.01 | S. cerevisiae deletion strains, locus YKL085W, strain MDH1 (second series), stronger effect = lower value 1 | S. cerevisiae deletion strains, locus YKL085W, strain MDH1, stronger effect = lower value 1 | S. cerevisiae deletion strains, locus YKL160W, strain elf1, stronger effect = lower value 0.998 | S. cerevisiae deletion strains, locus YKR001C, strain vps1, stronger effect = lower value 1.01 | S. cerevisiae deletion strains, locus YKR026C, strain gcn3, stronger effect = lower value 0.991 | S. cerevisiae deletion strains, locus YKR091W, strain srl3, stronger effect = lower value 1.01 | S. cerevisiae deletion strains, locus YLL001W, strain dnm1, stronger effect = lower value 0.994 | S. cerevisiae deletion strains, locus YLL026W, stronger effect = lower value 1.01 | S. cerevisiae deletion strains, locus YLL041C, strain sdh2, stronger effect = lower value 1.01 | S. cerevisiae deletion strains, locus YLR027C, strain aat2, stronger effect = lower value 1.01 | S. cerevisiae deletion strains, locus YLR039C, strain RIC1, stronger effect = lower value 1.02 | S. cerevisiae deletion strains, locus YLR058C, strain SHM2, stronger effect = lower value 1.02 | S. cerevisiae deletion strains, locus YLR102C, strain apc9, stronger effect = lower value 1.02 | S. cerevisiae deletion strains, locus YLR221C, strain rsa3, stronger effect = lower value 1 | S. cerevisiae deletion strains, locus YLR258W, strain gsy2, stronger effect = lower value 1.01 | S. cerevisiae deletion strains, locus YLR262C, strain YPT6 (second series), stronger effect = lower value 1 | S. cerevisiae deletion strains, locus YLR262C, strain YPT6, stronger effect = lower value 1.08 | S. cerevisiae deletion strains, locus YLR268W, strain sec22, stronger effect = lower value 1.02 | S. cerevisiae deletion strains, locus YLR320W, strain mms22, stronger effect = lower value 1.01 | S. cerevisiae deletion strains, locus YLR330W, strain CHS5, stronger effect = lower value 1.01 | S. cerevisiae deletion strains, locus YLR342W, strain FKS1 (second series), stronger effect = lower value 0.995 | S. cerevisiae deletion strains, locus YLR342W, strain FKS1, stronger effect = lower value 1.01 | S. cerevisiae deletion strains, locus YLR357W, strain rsc2, stronger effect = lower value 0.989 | S. cerevisiae deletion strains, locus YLR370C, strain arc18, stronger effect = lower value 1.01 | S. cerevisiae deletion strains, locus YLR371W, strain rom2, stronger effect = lower value 1.03 | S. cerevisiae deletion strains, locus YLR384C, strain iki3, stronger effect = lower value 1.01 | S. cerevisiae deletion strains, locus YLR418C, strain cdc73, stronger effect = lower value 1.05 | S. cerevisiae deletion strains, locus YML016C, strain PPZ1, stronger effect = lower value 1.01 | S. cerevisiae deletion strains, locus YML032C, strain rad52, stronger effect = lower value 1.01 | S. cerevisiae deletion strains, locus YML120C, strain ndi1, stronger effect = lower value 0.999 | S. cerevisiae deletion strains, locus YML124C, strain tub3, stronger effect = lower value 1.04 | S. cerevisiae deletion strains, locus YMR058W, strain fet3, stronger effect = lower value 0.998 | S. cerevisiae deletion strains, locus YMR078C, strain ctf18, stronger effect = lower value 1.03 | S. cerevisiae deletion strains, locus YMR125W, strain sto1, stronger effect = lower value 1.01 | S. cerevisiae deletion strains, locus YMR129W, stronger effect = lower value 0.984 | S. cerevisiae deletion strains, locus YMR205C, strain PFK2, stronger effect = lower value 0.995 | S. cerevisiae deletion strains, locus YMR223W, strain ubp8, stronger effect = lower value 1.02 | S. cerevisiae deletion strains, locus YMR231W, strain pep5, stronger effect = lower value 1 | S. cerevisiae deletion strains, locus YMR263W, strain SAP30, stronger effect = lower value 1.01 | S. cerevisiae deletion strains, locus YMR307W, strain GAS1, stronger effect = lower value 1.04 | S. cerevisiae deletion strains, locus YNL067W, strain RPL9B, stronger effect = lower value 1.03 | S. cerevisiae deletion strains, locus YNL071W, strain lat1, stronger effect = lower value 1.02 | S. cerevisiae deletion strains, locus YNL128W, strain TEP1, stronger effect = lower value 1.03 | S. cerevisiae deletion strains, locus YNL153C, strain GIM3, stronger effect = lower value 1.02 | S. cerevisiae deletion strains, locus YNL209W, strain ssb2, stronger effect = lower value 1 | S. cerevisiae deletion strains, locus YNL233W, strain BNI4, stronger effect = lower value 1.01 | S. cerevisiae deletion strains, locus YNL248C, strain rpa49, stronger effect = lower value 1.08 | S. cerevisiae deletion strains, locus YNL250W, strain rad50, stronger effect = lower value 1.01 | S. cerevisiae deletion strains, locus YNL271C, strain bni1, stronger effect = lower value 1.03 | S. cerevisiae deletion strains, locus YNL298W, strain CLA4, stronger effect = lower value 1.02 | S. cerevisiae deletion strains, locus YNL307C, strain MCK1, stronger effect = lower value 1.02 | S. cerevisiae deletion strains, locus YNL322C, strain KRE1 (second series), stronger effect = lower value 0.999 | S. cerevisiae deletion strains, locus YNR049C, strain mso1, stronger effect = lower value 1 | S. cerevisiae deletion strains, locus YNR052C, strain pop2, stronger effect = lower value 1.03 | S. cerevisiae deletion strains, locus YOL006C, strain TOP1, stronger effect = lower value 0.995 | S. cerevisiae deletion strains, locus YOL012C, strain htz1 0.978 | S. cerevisiae deletion strains, locus YOL147C, strain pex11, stronger effect = lower value 1.02 | S. cerevisiae deletion strains, locus YOR001W, strain rrp6, stronger effect = lower value 1.02 | S. cerevisiae deletion strains, locus YOR061W, strain CKA2, stronger effect = lower value 1.02 | S. cerevisiae deletion strains, locus YOR069W, strain VPS5, stronger effect = lower value 1.01 | S. cerevisiae deletion strains, locus YOR070C, strain gyp1, stronger effect = lower value 1 | S. cerevisiae deletion strains, locus YOR080W, strain dia2, stronger effect = lower value 0.984 | S. cerevisiae deletion strains, locus YOR083W, strain WHI5, stronger effect = lower value 1 | S. cerevisiae deletion strains, locus YOR106W, strain vam3, stronger effect = lower value 1.02 | S. cerevisiae deletion strains, locus YOR136W, strain idh2, stronger effect = lower value 1.03 | S. cerevisiae deletion strains, locus YOR144C, strain elg1, stronger effect = lower value 1.03 | S. cerevisiae deletion strains, locus YOR184W, strain ser1, stronger effect = lower value 1.01 | S. cerevisiae deletion strains, locus YOR265W, strain rbl2, stronger effect = lower value 1 | S. cerevisiae deletion strains, locus YOR270C, strain vph1, stronger effect = lower value 1.04 | S. cerevisiae deletion strains, locus YOR290C, strain snf2, stronger effect = lower value 0.994 | S. cerevisiae deletion strains, locus YOR316C, strain cot1, stronger effect = lower value 1.02 | S. cerevisiae deletion strains, locus YPL051W, strain arl3, stronger effect = lower value 1.01 | S. cerevisiae deletion strains, locus YPL078C, strain atp4, stronger effect = lower value 0.992 | S. cerevisiae deletion strains, locus YPL106C, strain sse1, stronger effect = lower value 0.988 | S. cerevisiae deletion strains, locus YPL240C, strain hsp82, stronger effect = lower value 0.999 | S. cerevisiae deletion strains, locus YPR119W, strain clb2, stronger effect = lower value 1.02 | S. cerevisiae deletion strains, locus YPR141C, strain kar3, stronger effect = lower value 1.03 | S. cerevisiae deletion strains, locus YPR163C, strain tif3, stronger effect = lower value 1.03 | S. cerevisiae deletion strains, locus YPR167C, strain met16, stronger effect = lower value 1.06 | S. cerevisiae deletion strains, strain wtn01, stronger effect = lower value 1.01 | S. cerevisiae strains, strain wild type, stronger effect = lower value 1.01
